Results reported in PubChem BioAssay (NCATS).
Records with an inconclusive call do not appear. Where a call stands in place of a potency, no number is given. The source made the active and inactive calls. Unless noted, calls come from the whole dose curve; as a rule, active = well fitted curve in the direction sought with a large enough effect; inconclusive = small, poorly fitted or top-dose-only effect, or another doubt; inactive = no such curve, though single readings can be large; an effect the other way counts as inactive or inconclusive.

Tests used:
[1] = molecular target: phosphoglycerate mutase (Leishmania major) (UniProt Q4Q090); assay: qHTS Validation Assay to Find Inhibitors of Phosphoglycerate Mutase (AID 504548);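 note: end-point luminescence from Kinase-GloPlus after the PGAM reaction; series mostly up to about 58 µM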
In short: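 Inhibition of L. major PGAM was assessed by Kinase-GloPlus luminescence following a 45-minute room-temperature reaction with enzyme at 1.25nM final.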

[2] = molecular target: Ubiquitin carboxyl-terminal hydrolase 1 (Homo sapiens) (UniProt O94782); assay: Inhibitors of USP1/UAF1: Pilot qHTS (AID 504865); note: nearly all actives have a fitted effect of over 35% in size; note: potency is the fitted concentration of half-maximal effect
In short: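 USP1/UAF1 complex at 1 nM preincubated 15 min at room temperature with compound, then Ub-Rho substrate added at 150 nM final. Fluorescence (480/540 nm) read kinetically in 50 mM HEPES pH 7.8, 0.5 mM EDTA, 1 mM TCEP, 0.1 mg/ml BSA, 0.01% Tween-20.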

[3] = qHTS for Inhibitors of ATXN expression: Validation of Cytotoxic Assay (AID 588349); note: potency is the fitted concentration of half-maximal effect
In short: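 Read-out: ATP-based luminescence (CellTiter Glo) reflecting viability of HEK293 cells after 72 hr incubation at 37 degrees C with a concentration series of each compound.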

[4] = molecular target: DNA dC->dU-editing enzyme APOBEC-3G (Homo sapiens) (UniProt Q9HC16); assay: qHTS for inhibitors of Vif-A3G interactions: Validation (AID 588379)
In short: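 HeLa cells stably expressing Vif and A3G-eYFP, 700 cells/well, incubated overnight at 37 deg C, then exposed to compound overnight at 37 deg C. Inhibition of Vif-mediated degradation read as increased yellow fluorescence (Ex 488/Em 500-530) by laser-scanning cytometry.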

[5] = qHTS for Inhibitors of ATXN expression: Validation (AID 588378); note: series mostly up to about 57 µM; nearly all actives have a fitted effect of over 75% in size
In short: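 HEK293 cells carrying ATXN2-firefly luciferase reporter, treated with compound 24 h at 37 °C. Viability read first by CellTiter-Fluor (405/525 nm), then reporter expression by Bright-Glo luminescence; controls were a known ATXN2 expression inhibitor and a luciferase inhibitor.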

[6] = molecular target: Glucocorticoid receptor (Homo sapiens) (UniProt P04150); assay: qHTS assay for small molecule agonists of glucocorticoid receptor signaling (AID 588532; active = well fitted curve in the direction sought with a large enough effect in the signal ratio, with a control signal flat; the % refers to the signal ratio); conditions: HeLa MMTV-bla, beta-lactamase ratio, agonist, 18 h; stronger effect = higher value; percent of dexamethasone control, DMSO zero
In short: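 MMTV-bla HeLa, beta-lactamase reporter; medium with 1% charcoal/dextran-stripped FBS; cpds up to 92 uM, 18 h, 37 C; CCF4 readout 460/530 nm; Hill fit → EC50, efficacy vs 0.1 uM dexamethasone = 100%.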

[7] = qHTS assay for small molecule antagonists of peroxisome proliferator-activated receptor delta signaling (AID 588535; active = well fitted inhibition curve with a large enough effect in the signal ratio, with a control signal flat, not every such curve was filed as active; the % refers to the signal ratio;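 for max response: cells co-treated with a PPAR-delta agonist as stimulator during compound exposure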); conditions: HEK293T PPARd-UAS-bla, beta-lactamase FRET ratio, 18 h; 460 nm channel
In short: (§1)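 Reporter: UAS-bla under PPAR-delta response element, HEK293T host. Medium: 2% charcoal/dextran FBS. Dosing: titration, 18 hrs, 37 C. Detection: CCF4, 2 hrs RT, 405 ex/460 and 530 em.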

[8] = molecular target: Peroxisome proliferator-activated receptor delta (Homo sapiens) (UniProt Q03181); assay: as above
In short: as §1

[9] = molecular target: Peroxisome proliferator-activated receptor gamma (Homo sapiens) (UniProt P37231); assay: qHTS assay for small molecule agonists of peroxisome proliferator-activated receptor gamma signaling (AID 588536; active = well fitted curve in the direction sought with a large enough effect in the signal ratio, with a control signal flat, not every such curve was filed as active; the % refers to the signal ratio)
In short: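 HEK293 UAS-bla reporter line, 1% charcoal/dextran FBS; titration, 16 h, 37 C; CCF4 loading 2 h RT; fluorescence 460/530 nm. Normalized to rosiglitazone 2 uM = 100%, DMSO = 0%.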

[10] = molecular target: Peroxisome proliferator-activated receptor gamma (Homo sapiens) (UniProt P37231); assay: qHTS assay for small molecule antagonists of peroxisome proliferator-activated receptor gamma signaling (AID 588537; active = well fitted inhibition curve with a large enough effect in the signal ratio, with a control signal flat, not every such curve was filed as active; the % refers to the signal ratio;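 note: reporter cells co-stimulated with 50 nM rosiglitazone agonist during compound treatment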)
In short: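 We seeded GeneBLAzer HEK293 reporter cells at 3000 per well, allowed 6-6.5 h attachment at 37 C, then co-treated with test compound titrations and 50 nM rosiglitazone overnight (16 h). Inhibition was quantified from 460/530 nm emission ratios.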

[11] = qHTS assay for small molecule agonists of retinoid X receptor alpha signaling (AID 588544; calls by dose curve); conditions: HEK293T RXRa-UAS-bla, beta-lactamase reporter, 18 h; 530 nm emission
[12] = molecular target: Retinoic acid receptor RXR-alpha (Homo sapiens) (UniProt P19793); assay: as above
[13] = qHTS assay for small molecule antagonists of retinoid X receptor alpha signaling (AID 588546); conditions: HEK293T RXRa-UAS-bla, beta-lactamase ratio, antagonist mode; measured here: W530 green channel, cytotoxicity proxy;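 note: cells stimulated with 9-cis-retinoic acid as agonist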
In short: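 Beta-lactamase reporter inhibition, read as CCF4 fluorescence ratio (ex 405, em 460/530 nm) after 2 h at RT. HEK293T UAS-bla cells, 2500/well, were stimulated with 9-cis-RA at 500 or 100 nM final alongside test compound for 18 h at 37 C.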

[14] = molecular target: Estrogen receptor (Homo sapiens) (UniProt P03372); assay: qHTS assay for small molecule antagonists of estrogen receptor alpha signaling (AID 588513; active = well fitted curve in the direction sought with a large enough effect in the signal ratio, with a control signal flat, not every such curve was filed as active; the % refers to the signal ratio)
In short: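 ER-alpha-UAS-bla GripTite HEK 293 cells in 2% charcoal/dextran-treated FBS medium; compounds titrated (1:2, duplicate), then stimulated with 0.5 nM 17-beta-estradiol for 18 h at 37C. CCF4 beta-lactamase fluorescence; Hill-fit IC50 and efficacy.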

[15] = molecular target: Estrogen receptor (Homo sapiens) (UniProt P03372); assay: qHTS assay for small molecule agonists of estrogen receptor alpha signaling (AID 588514; calls by dose curve; note: nearly all actives have a fitted effect of over 70% in size)
In short: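 Cells were plated at 5000/well, incubated 4 hrs at 37 C, dosed with compound titration series, incubated 18 hrs at 37 C, loaded with CCF4 dye for 2 hrs at RT, then fluorescence was read.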

[16] = molecular target: Vitamin D3 receptor (Homo sapiens) (UniProt P11473); assay: qHTS assay for small molecule antagonists of vitamin D receptor signaling (AID 588541; calls by dose curve;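 note: receptor activated by calcitriol during compound treatment; series mostly up to about 77 µM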)
In short: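 VDR-UAS-bla HEK293T cells (2000/well, 2% charcoal-stripped FBS) were treated with titrated compounds plus 1-alpha,25-dihydroxyvitamin D3 (50 nM or 3 nM final) for 16 h at 37 C. CCF4 beta-lactamase fluorescence was read; Hill fits gave IC50.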

[17] = molecular target: Vitamin D3 receptor (Homo sapiens) (UniProt P11473); assay: qHTS assay for small molecule agonists of vitamin D receptor signaling (AID 588543; calls by dose curve)
In short: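 VDR-UAS-bla HEK293T cells, 2000/well, 2% charcoal-stripped FBS; compound titration 16 h at 37 C; CCF4 beta-lactamase ratio read. Normalized to 50 nM 1-alpha,25-dihydroxyvitamin D3 (100%) and DMSO; Hill fit gives EC50, efficacy.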

[18] = molecular target: Thyroid hormone receptor beta (Homo sapiens) (UniProt P10828); assay: qHTS assay for small molecule agonists of thyroid hormone receptor beta signaling (AID 588545; calls by dose curve)
In short: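 Efficacy and EC50 values derive from Hill fits of qHTS titration data, normalized to 10 nM T3 and DMSO-only wells. HEK 293 reporter cells were stimulated for 18 hrs at 37 C, with beta-lactamase activity measured by CCF4 fluorescence.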

phosphoglycerate mutase (Leishmania major), sequence (Q4Q090 1-553): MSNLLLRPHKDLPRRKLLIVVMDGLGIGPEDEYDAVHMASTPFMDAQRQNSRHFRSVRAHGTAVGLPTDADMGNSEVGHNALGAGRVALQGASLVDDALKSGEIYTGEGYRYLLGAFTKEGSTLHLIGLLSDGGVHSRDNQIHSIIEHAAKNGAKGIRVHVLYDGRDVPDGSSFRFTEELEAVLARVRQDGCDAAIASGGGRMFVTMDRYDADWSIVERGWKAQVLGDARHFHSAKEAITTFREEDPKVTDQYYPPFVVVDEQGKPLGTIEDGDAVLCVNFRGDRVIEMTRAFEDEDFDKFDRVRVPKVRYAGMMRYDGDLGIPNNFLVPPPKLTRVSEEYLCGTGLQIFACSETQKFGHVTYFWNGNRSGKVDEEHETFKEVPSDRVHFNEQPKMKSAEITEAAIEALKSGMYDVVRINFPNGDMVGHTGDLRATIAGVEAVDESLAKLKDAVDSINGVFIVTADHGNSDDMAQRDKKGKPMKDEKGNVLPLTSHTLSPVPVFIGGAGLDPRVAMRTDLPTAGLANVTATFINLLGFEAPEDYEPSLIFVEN
DNA dC->dU-editing enzyme APOBEC-3G (Homo sapiens), sequence (Q9HC16 whole entry, looked up): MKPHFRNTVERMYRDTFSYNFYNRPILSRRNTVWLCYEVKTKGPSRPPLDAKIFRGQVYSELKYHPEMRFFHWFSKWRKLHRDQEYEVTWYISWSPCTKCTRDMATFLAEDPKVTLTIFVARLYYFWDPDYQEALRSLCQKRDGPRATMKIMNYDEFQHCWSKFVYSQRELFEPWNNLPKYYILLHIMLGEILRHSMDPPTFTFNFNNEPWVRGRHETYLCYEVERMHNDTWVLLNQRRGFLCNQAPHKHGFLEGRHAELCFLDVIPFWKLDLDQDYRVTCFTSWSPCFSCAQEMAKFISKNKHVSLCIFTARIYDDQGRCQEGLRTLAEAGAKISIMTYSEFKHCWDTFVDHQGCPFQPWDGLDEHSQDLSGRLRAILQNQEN
Peroxisome proliferator-activated receptor gamma (Homo sapiens), sequence (P37231 whole entry, looked up): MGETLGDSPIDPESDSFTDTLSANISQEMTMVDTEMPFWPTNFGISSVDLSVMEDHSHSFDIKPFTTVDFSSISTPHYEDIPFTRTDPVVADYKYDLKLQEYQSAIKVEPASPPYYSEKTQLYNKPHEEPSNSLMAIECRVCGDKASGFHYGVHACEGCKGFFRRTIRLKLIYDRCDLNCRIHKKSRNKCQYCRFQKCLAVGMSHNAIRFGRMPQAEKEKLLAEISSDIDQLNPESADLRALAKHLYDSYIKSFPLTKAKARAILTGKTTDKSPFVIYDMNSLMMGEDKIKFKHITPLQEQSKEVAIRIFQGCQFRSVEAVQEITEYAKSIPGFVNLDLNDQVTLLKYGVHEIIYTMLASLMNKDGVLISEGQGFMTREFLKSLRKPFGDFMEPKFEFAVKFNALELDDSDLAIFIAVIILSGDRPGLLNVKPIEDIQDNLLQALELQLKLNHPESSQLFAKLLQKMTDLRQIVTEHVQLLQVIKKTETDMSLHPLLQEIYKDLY
Ubiquitin carboxyl-terminal hydrolase 1 (Homo sapiens), sequence (O94782 whole entry, looked up): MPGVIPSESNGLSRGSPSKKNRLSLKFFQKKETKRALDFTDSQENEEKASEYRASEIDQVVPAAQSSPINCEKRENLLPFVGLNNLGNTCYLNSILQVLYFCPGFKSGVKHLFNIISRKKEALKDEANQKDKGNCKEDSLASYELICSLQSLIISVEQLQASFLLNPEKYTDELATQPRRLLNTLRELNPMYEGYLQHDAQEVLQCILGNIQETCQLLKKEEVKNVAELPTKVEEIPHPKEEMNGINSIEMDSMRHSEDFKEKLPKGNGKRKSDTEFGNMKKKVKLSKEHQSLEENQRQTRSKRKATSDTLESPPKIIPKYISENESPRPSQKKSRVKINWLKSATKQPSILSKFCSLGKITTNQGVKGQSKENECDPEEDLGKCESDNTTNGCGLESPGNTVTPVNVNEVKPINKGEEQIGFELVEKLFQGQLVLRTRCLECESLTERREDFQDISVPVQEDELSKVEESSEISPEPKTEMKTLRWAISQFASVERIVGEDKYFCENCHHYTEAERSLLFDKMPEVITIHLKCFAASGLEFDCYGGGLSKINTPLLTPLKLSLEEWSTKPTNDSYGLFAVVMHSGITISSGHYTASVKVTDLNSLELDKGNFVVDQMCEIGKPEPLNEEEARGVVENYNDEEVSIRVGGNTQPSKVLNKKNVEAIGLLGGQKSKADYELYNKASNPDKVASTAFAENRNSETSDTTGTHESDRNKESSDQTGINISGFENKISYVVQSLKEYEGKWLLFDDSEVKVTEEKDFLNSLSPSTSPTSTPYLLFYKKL
Retinoic acid receptor RXR-alpha (Homo sapiens), sequence (P19793 whole entry, looked up): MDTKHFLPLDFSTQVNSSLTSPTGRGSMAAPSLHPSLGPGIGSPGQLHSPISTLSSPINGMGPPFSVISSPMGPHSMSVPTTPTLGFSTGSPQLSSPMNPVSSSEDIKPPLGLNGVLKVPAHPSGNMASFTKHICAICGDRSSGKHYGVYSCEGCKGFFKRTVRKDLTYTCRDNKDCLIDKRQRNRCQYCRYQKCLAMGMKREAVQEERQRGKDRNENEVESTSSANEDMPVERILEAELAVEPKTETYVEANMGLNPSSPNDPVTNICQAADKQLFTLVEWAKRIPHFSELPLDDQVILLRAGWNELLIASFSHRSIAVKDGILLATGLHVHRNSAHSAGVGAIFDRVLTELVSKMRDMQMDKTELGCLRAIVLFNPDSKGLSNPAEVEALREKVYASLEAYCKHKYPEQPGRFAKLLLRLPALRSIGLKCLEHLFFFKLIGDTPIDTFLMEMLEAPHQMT
Vitamin D3 receptor (Homo sapiens), sequence (P11473 whole entry, looked up): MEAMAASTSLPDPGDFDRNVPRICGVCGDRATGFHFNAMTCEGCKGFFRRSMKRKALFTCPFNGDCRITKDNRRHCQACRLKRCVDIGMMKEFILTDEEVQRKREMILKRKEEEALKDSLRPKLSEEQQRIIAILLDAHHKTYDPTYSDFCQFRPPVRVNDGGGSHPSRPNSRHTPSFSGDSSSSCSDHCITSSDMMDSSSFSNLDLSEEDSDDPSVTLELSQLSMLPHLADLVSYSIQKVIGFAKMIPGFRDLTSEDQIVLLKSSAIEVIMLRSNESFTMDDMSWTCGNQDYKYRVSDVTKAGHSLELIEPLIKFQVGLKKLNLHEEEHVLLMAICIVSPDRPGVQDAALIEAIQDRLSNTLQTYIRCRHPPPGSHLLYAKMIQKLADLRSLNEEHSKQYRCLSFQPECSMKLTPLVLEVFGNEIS
Peroxisome proliferator-activated receptor delta (Homo sapiens), sequence (Q03181 whole entry, looked up): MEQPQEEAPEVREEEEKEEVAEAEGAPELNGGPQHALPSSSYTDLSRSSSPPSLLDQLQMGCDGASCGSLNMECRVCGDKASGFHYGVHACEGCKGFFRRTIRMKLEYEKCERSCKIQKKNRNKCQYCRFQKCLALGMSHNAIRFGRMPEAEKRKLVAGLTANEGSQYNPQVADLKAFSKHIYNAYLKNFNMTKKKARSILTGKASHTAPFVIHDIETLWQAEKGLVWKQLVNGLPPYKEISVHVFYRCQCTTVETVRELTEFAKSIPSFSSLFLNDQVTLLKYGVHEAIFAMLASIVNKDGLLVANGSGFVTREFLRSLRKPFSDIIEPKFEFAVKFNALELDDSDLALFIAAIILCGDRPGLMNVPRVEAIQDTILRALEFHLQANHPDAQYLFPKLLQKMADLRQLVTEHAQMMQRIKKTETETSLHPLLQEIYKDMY
Estrogen receptor (Homo sapiens), sequence (P03372 whole entry, looked up): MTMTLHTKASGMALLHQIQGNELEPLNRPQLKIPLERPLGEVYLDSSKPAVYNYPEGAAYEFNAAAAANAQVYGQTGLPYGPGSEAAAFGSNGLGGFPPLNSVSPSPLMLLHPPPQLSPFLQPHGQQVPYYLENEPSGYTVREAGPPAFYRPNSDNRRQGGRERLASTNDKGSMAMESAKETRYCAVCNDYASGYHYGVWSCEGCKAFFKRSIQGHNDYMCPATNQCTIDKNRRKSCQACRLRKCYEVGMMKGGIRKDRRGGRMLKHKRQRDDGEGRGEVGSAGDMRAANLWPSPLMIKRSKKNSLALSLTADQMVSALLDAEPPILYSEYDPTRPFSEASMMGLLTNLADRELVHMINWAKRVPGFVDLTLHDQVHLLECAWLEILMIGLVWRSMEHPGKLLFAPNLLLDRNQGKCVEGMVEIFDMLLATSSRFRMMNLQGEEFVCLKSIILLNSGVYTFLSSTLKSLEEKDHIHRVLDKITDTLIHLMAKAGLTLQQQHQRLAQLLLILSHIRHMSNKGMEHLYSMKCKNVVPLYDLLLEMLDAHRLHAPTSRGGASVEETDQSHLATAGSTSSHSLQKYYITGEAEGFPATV
Glucocorticoid receptor (Homo sapiens), sequence (P04150 whole entry, looked up): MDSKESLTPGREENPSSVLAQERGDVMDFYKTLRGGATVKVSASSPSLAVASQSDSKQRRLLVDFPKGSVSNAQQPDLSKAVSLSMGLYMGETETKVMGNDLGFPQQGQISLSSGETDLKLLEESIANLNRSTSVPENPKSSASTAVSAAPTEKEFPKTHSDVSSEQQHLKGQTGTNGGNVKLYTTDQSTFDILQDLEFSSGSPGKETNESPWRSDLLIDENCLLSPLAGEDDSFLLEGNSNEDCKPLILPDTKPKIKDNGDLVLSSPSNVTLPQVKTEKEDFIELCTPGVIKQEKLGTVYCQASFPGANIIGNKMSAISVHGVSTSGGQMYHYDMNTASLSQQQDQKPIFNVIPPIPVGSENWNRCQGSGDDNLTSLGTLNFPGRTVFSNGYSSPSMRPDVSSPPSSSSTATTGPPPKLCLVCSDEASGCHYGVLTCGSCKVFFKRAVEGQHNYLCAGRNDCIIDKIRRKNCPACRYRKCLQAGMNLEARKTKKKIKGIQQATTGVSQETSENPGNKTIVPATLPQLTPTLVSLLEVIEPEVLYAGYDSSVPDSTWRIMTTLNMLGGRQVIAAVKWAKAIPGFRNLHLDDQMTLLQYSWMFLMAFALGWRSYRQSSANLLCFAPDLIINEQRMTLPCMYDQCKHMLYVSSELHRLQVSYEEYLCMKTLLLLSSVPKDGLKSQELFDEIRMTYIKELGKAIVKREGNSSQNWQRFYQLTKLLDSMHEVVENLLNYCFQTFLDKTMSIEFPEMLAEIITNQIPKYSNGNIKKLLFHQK

Structure (SMILES): c1ccc([C@H]2CN3CCSC3=N2)cc1
- outcome [1]: inactive
- Potency [2]: inactive
- Potency [3]: inactive

Structure (SMILES): NNCCc1ccccc1
- outcome [1]: inactive
- Potency [2]: inactive
- Potency [3]: inactive

Structure (SMILES): Nc1nc2ccc(OC(F)(F)F)cc2s1
- outcome [1]: inactive
- Potency [2]: inactive
- Potency [3]: inactive
- outcome [4]: inactive

Structure (SMILES): Cc1oncc1C(=O)Nc1ccc(C(F)(F)F)cc1
- outcome [1]: inactive
- Potency [2]: inactive
- Potency [3]: inactive
- outcome [5]: inactive

Structure (SMILES): N[C@@H]1CONC1=O
- outcome [1]: inactive
- Potency [2]: inactive
- Potency [3]: inactive

Structure (SMILES): CC(C)(C)NCC(O)c1ccc(O)c(CO)c1 (stereo not drawn)
- outcome [1]: inactive
- Potency [2]: inactive
- Potency [3]: inactive

Structure (SMILES): CCCCNc1cc(C(=O)O)cc(S(N)(=O)=O)c1Oc1ccccc1
- outcome [1]: inactive
- Potency [2]: inactive
- Potency [3]: inactive

Structure (SMILES): N=c1nc(N2CCCCC2)cc(N)n1O
- outcome [1]: inactive
- Potency [2]: inactive
- Potency [3]: inactive
- outcome [4]: inactive

Structure (SMILES): OC(CCN1CCCCC1)(c1ccccc1)C1CC2C=CC1C2 (stereo not drawn)
- outcome [1]: inactive
- Potency [2]: inactive

Structure (SMILES): O=C(Nc1nc2ccccc2n1CCN1CCOCC1)c1cccc([N+](=O)[O-])c1
- outcome [1]: inactive
- Potency [2]: inactive
- Potency [3]: inactive

Structure (SMILES): CN1CCN(CCCN2c3ccccc3Sc3ccc(C(F)(F)F)cc32)CC1
- outcome [1]: inactive
- Potency [2]: 50.1 µM (active)
- Potency [3]: 28.2 µM (active)

Structure (SMILES): CC(C[N+](C)(C)C)OC(N)=O (stereo not drawn)
- outcome [1]: inactive
- Potency [2]: inactive
- Potency [3]: inactive

Structure (SMILES): NC(=O)c1ccc(-c2nc(-c3ccc4c(c3)OCO4)c(-c3ccccn3)[nH]2)cc1
- outcome [4]: inactive

Structure (SMILES): CCN(c1ccccc1)c1cc(NC)[n+](C)c(C)n1
- outcome [4]: inactive

Structure (SMILES): CCOC(=O)C1=C[C@]2(CC)CCCN3CCc4c(n1c1ccccc41)[C@@H]32
- outcome [1]: inactive
- Potency [3]: inactive
- outcome [5]: inactive

Structure (SMILES): Cc1cc2c(C(C)C)c(O)c(O)c(C=O)c2c(O)c1-c1c(C)cc2c(C(C)C)c(O)c(O)c(C=O)c2c1O
- outcome [4]: inactive

Structure (SMILES): CC(C)C[C@H](NC(=O)[C@@H](O)[C@H](N)Cc1ccccc1)C(=O)O
- outcome [1]: inactive
- Potency [2]: inactive
- outcome [4]: inactive

Structure (SMILES): O=C1CCC(N2C(=O)c3ccccc3C2=O)C(=O)N1 (stereo not drawn)
- outcome [1]: inactive
- Potency [2]: inactive
- Potency [3]: inactive
- activation [6]: -2.05% (inactive)
- max response [7]: 27.4%
- outcome [8]: inactive
- outcome [9]: inactive
- outcome [10]: inactive
- max response [11]: -12.6%
- outcome [12]: inactive
- max response [13]: -1.95%

Structure (SMILES): NS(=O)(=O)c1cc2c(cc1Cl)NC=NS2(=O)=O
- outcome [1]: inactive
- Potency [2]: inactive
- Potency [3]: inactive
- Potency [14]: inactive
- outcome [15]: inactive
- max response [7]: -29%
- outcome [8]: inactive
- outcome [9]: inactive
- outcome [10]: inactive
- outcome [16]: inactive
- outcome [17]: inactive
- max response [11]: -7.55%
- outcome [12]: inactive
- outcome [18]: inactive
- max response [13]: -2.78%
